Screen size: about 310,000 compounds; about 18,000 (5.8%) were called active. About 22% were inconclusive and are not listed. What follows is part of a selection rich in actives, with near analogues and random picks from the rest. Unmarked numbers belong to inactive results. Calls follow the shape of the dose curve; as a rule, active = well fitted inhibition curve with a large enough effect; inconclusive = small, poorly fitted or top-dose-only effect, or another doubt; inactive = no such curve, though single readings can be large or run the other way.
Assay: Primary qHTS for delayed death inhibitors of the malarial parasite plastid, 48 hour incubation
Details: P. falciparum luciferase growth in erythrocytes; series mostly up to 28.7 µM; activity change, negative = inhibition: at the top concentration
Outline: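 Erythrocytes infected with P. falciparum carrying an integrated firefly luciferase reporter (2% hematocrit, 0.1% parasitemia final) were exposed to compounds in RPMI 1640 with 0.5% Albumax at 37 C, 5% CO2. Growth inhibition was scored as reduced luminescence.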
% is scaled to controls: 0 for no effect and ±100 for the full control effect; potency is read from the fitted curve at half-maximal effect.

Row | SMILES | activity change, negative = inhibition | Potency
1 | O=C(OCc1nnc(-c2ccccc2)o1)c1cc(=O)[nH]c2ccccc12 | -27.5% | –
2 | COC(=O)c1[nH]c2ccc(Br)cc2c1NC(=O)Oc1ccccc1 | -15.2% | –
3 | COc1ccccc1NC(=O)CSc1nnc(C)n1CC1CCCO1 (configuration not stated) | 0.849% | –
4 | C#CC(C)(C)NC(=O)c1cnc(-c2ccccc2)nc1-c1ccccc1 | -21% | –
5 | COC(=O)C[n+]1cccc2ccccc21 | -26.9% | –
6 | COc1ccc(C=C(C#N)C#N)c(CSc2ccccn2)c1 | -16.3% | –
7 | Cn1c(SCC(=O)NC2CCCCC2)nnc1-c1ccc(N)cc1 | 59.1% | –
8 | Cc1cccc(CNS(=O)(=O)c2ccc(-c3cnc(C4CC4)o3)cc2)c1 | 4.74% | –
9 | C=CCn1c(C)cc(C(=O)CN2C(=O)c3ccccc3C2=O)c1C | 3.02% | –
10 | CSc1ccccc1-c1nnc(-c2ccc(Cl)cc2)o1 | 57.1% | –
11 | CCCNC(=O)Nc1ccccc1C(=O)Nc1ccc(OC)cc1 | 31.3% | –
12 | CCCCNC(=O)Cn1nc(C)c(S(=O)(=O)N2CCOCC2)c1C | -20.3% | –
13 | O=C(Nc1ccccc1)N(Cc1cccnc1)Cc1ccco1 | -0.883% | –
14 | COc1ccccc1N1CCC(N2CCN(CC(C)(C)C)C(CCO)C2)CC1 (configuration not stated) | -4.92% | –
15 | COc1ccc(CNS(=O)(=O)c2ccc(NC(=O)N3CCCCC3)cc2)cc1 | -5.79% | –
16 | O=S(=O)(Nc1ccccc1Cl)c1cccc2nsnc12 | -17% | –
17 | COc1ccc(Cc2nnc(NC(=O)c3cc(OC)c(OC)c(OC)c3)s2)cc1OC | -0.338% | –
18 | CN(C(=O)COC(=O)CNC(=O)C12CC3CC(CC(C3)C1)C2)c1ccccc1 | 12.1% | –
19 | CCOc1ccc(S(=O)(=O)N(CC(=O)NCC(F)(F)F)Cc2ccco2)cc1 | -9.02% | –
20 | Cc1ccccc1-n1nc(SCC(=O)O)sc1=S | 6.96% | –
21 | CS(=O)(=O)Nc1cccc(C2=NN(C(=O)c3cccc(F)c3)C(c3cccs3)C2)c1 (configuration not stated) | – | 11.7 µM (active)
22 | COc1ccc(N2CCC(CNC(=S)Nc3c(C)cccc3C)C2)cc1 (configuration not stated) | – | 11.7 µM (active)
23 | O=Cc1c(Nc2ccccc2Cl)nc2ccccn2c1=O | 41.8% | –
24 | CN(CCOc1ccc(Br)cc1)CC(=O)Nc1cccc(S(=O)(=O)NC2=NCCC2)c1 | -18.4% | –
25 | O=C(Cn1c(-c2ccccn2)nc2ccccc21)NCCN1CCOCC1 | 13.8% | –
26 | CCOC(=O)N1CCN(Cc2nc(N)nc(Nc3ccc(C)cc3)n2)CC1 | 21.1% | –

Row | SMILES | activity change, negative = inhibition | Potency
27 | Cc1cccc(N(C(=O)c2sc(C)nc2C)C(C(=O)NCC2CCCO2)c2ccccc2)c1 (configuration not stated) | -12.8% | –
28 | CCOc1ccc(NC(=O)CN(C)C(=O)c2c(C)noc2C)cc1OCC | 5.49% | –
29 | Cn1c(CNC(=O)c2ccco2)nnc1SCC(=O)N1CCN(c2ccccc2)CC1 | 12.7% | –
30 | O=S(=O)(c1cccc(-c2nnc(SC(F)F)n2-c2ccccc2)c1)N1CCCCC1 | – | 11.7 µM (active)
31 | O=C(NCc1ccco1)c1cccn2c(=O)c3c4c(sc3nc12)CCCC4 | -1.75% | –
32 | COc1ccc(/C=C(\NC(=O)c2ccccc2)C(=O)NCCN2CCOCC2)cc1OC | 3.72% | –
33 | Cc1ccc(C(=O)N2CCC(n3nccc3NC(=O)Nc3cccc(F)c3)CC2)cn1 | 7.73% | –
34 | Cc1nnnn1/C(=C\c1ccccc1)C(=O)OCC(=O)N1CC2(C)CC1CC(C)(C)C2 (configuration not stated) | – | 11.7 µM (active)
35 | N#Cc1c(/N=C/N2CCCC2)oc(-c2ccccc2)c1-c1ccccc1 | – | 4.65 µM (active)
36 | CSc1ccc(-c2c(C#N)c(N)nc3c2c(C)nn3-c2ccccc2)cc1 | – | 1.47 µM (active)
37 | O=C(CSc1ccc(-c2cccs2)nn1)Nc1ccccc1F | 26% | –
38 | O=C(NC1CCCC1)C1CCN(C(=O)Nc2cccc(Cl)c2)CC1 | -17.9% | –
39 | Cc1cccc(C(C)C)c1NC(=O)COC(=O)C1CC(=O)N(Cc2ccccc2)C1 (configuration not stated) | 0.575% | –
40 | CCN(CC)c1ccc(S(=O)(=O)N2CCOCC2)cc1NC(=O)CSc1cccc[n+]1[O-] | -26.3% | –
41 | COc1ccc(S(=O)(=O)N2CCN(C(=S)NCC3CCCO3)CC2)cc1OC (configuration not stated) | – | 1.85 µM (active)
42 | O=C(CN1CCN(S(=O)(=O)c2ccc(F)cc2)CC1)Nc1ccccc1F | -3.52% | –
43 | Cc1ccc(C(=O)N/C(=C\c2ccc(F)cc2)C(=O)NCCN2CCOCC2)cc1 | 17.7% | –
44 | O=c1[nH]c(N2CCN(Cc3ccc4c(c3)OCO4)CC2)nc2c1CCCC2 | 11.4% [at 5.75 µM] | –
45 | CCN(CC)c1ccc2oc(=O)c(C)nc2c1 | – | 1.47 µM (active)
46 | CN(C)C(=O)Oc1ccc2c(c1)O/C(=C\c1ccccc1)C2=O | 101% | –
47 | COc1ccc(Cl)cc1C(=O)NNC(=S)NC1CCCC1 | -17.5% | –
48 | Cn1c(SCC(=O)N2CCCC2)nnc1-c1cccs1 | 20.1% | –
49 | COc1ccc(CNC(=O)[C@H](Cc2c[nH]c3ccccc23)NC(C)=O)cc1OC | 6% | –
50 | CCOc1ccc(-n2c(O)c(/C=N/Nc3nc(C)cc(C)n3)c3ccccc3c2=O)cc1 | – | 4.15 µM (active)
51 | Cc1cccc(NC(=S)NC(=O)c2ccc(Br)o2)c1 | 29.3% | –
52 | Cc1onc(-c2c(Cl)cccc2Cl)c1C(=O)NNC(=O)c1c(-c2c(Cl)cccc2Cl)noc1C | – | 8.28 µM (active)

Source: PubChem BioAssay AID504832 (National Center for Advancing Translational Sciences (NCATS), 2011)
